PubChem BioAssay (NCATS)
Results filed as inconclusive are left out. The source made the active and inactive calls. Calls come from the whole dose curve; as a rule, active = well fitted inhibition curve with a large enough effect; inconclusive = small, poorly fitted or top-dose-only effect; inactive = flat fitted curve, though single readings scatter.

Key:
NIH3T3 [1] = test: Cytotoxic Profiling of Annotated Libraries Using Quantitative High-Throughput Screening (AID 1296008); conditions: Five cell lines viability, CellTiter-Glo ATP luminescence, 48-72 h; max response: stronger effect = lower value
How it was run: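 Compounds were pin-transferred onto cells and incubated 48 or 72 hr at 37 degree Celsius, 95% humidity. CellTiter-Glo was added, plates sat 10 min at room temperature, then ATP-coupled luminescence was imaged as the viability read-out.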

MCC-13 = test: qHTS assay to identify novel small-molecules to repurpose for Merkel cell carcinoma treatment (AID 1296009); conditions: MCC and control cell lines, CellTiter-Glo viability, 72 h; series mostly up to 46 µM
How it was run: (§1)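 Viability readout: ATP luminescence (CellTiter-Glo) after 72 hr drug exposure at 37 degree celsius. Dose-response format was 8 points for NPC and 11 points for MIPE; data normalized to in-plate controls.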

MCC-26 = test: as above; conditions: MCC and control cell lines, CellTiter-Glo viability, 72 h; series mostly up to 46 µM
How it was run: as §1

MKL-1 = test: as above; conditions: MCC and control cell lines, CellTiter-Glo viability, 72 h; series mostly up to 46 µM
How it was run: as §1

HEK293T = test: as above; conditions: MCC and control cell lines, CellTiter-Glo viability, 72 h; at 44.8 µM (top of the series) unless noted
How it was run: as §1

UISO = test: as above; conditions: MCC and control cell lines, CellTiter-Glo viability, 72 h; series mostly up to 46 µM
How it was run: as §1

MKL-2 = test: as above; conditions: MCC and control cell lines, CellTiter-Glo viability, 72 h; series mostly up to 46 µM
How it was run: as §1

NIH3T3 [2] = test: as above; conditions: MCC and control cell lines, CellTiter-Glo viability, 72 h; at 44.8 µM (top of the series) unless noted
How it was run: as §1

WaGa = test: as above; conditions: MCC and control cell lines, CellTiter-Glo viability, 72 h; series mostly up to 46 µM
How it was run: as §1
% is set by controls: 0 for no effect and ±100 for the full control effect.
Note: nearly all actives have a fitted effect of over 60% in size.

CCOC(=O)N1CCC(n2c(=O)[nH]c3cc(Cl)ccc32)CC1
inactive: max response (NIH3T3 [1]) 3.06% | Potency (MCC-13) | Potency (MCC-26) | Potency (MKL-1)

CC(=O)OCC[N+](C)(C)C
inactive: max response (NIH3T3 [1]) 3.81% | outcome (HEK293T) | Potency (MCC-13) | Potency (MCC-26) | Potency (MKL-1) | Potency (UISO)

CCOC(=O)Oc1ccc(CCNC(=O)[C@H](CCSC)NC(C)=O)cc1OC(=O)OCC
inactive: outcome (NIH3T3 [1]) | Potency (MCC-13) | Potency (MCC-26) | Potency (MKL-1) | Potency (MKL-2) | outcome (NIH3T3 [2]) | Potency (UISO) | Potency (WaGa)

CCC(=O)O[C@H]1[C@H](O[C@@H]2[C@@H](C)[C@H](O[C@H]3C[C@@](C)(OC)[C@@H](O)[C@H](C)O3)[C@@H](C)C(=O)O[C@H](CC)[C@@](C)(O)[C@H](O)[C@@H](C)C(=O)[C@H](C)C[C@@]2(C)O)O[C@H](C)C[C@@H]1N(C)C
inactive: max response (NIH3T3 [1]) 1.01% | outcome (HEK293T) | Potency (MCC-13) | Potency (MCC-26) | Potency (MKL-1) | Potency (MKL-2) | Potency (UISO) | Potency (WaGa)

COc1cc(NS(=O)(=O)c2ccc(N)cc2)nc(C)n1
inactive: max response (NIH3T3 [1]) 4.73% | outcome (HEK293T) | Potency (MCC-13) | Potency (MCC-26) | Potency (MKL-1) | Potency (MKL-2) | Potency (UISO) | Potency (WaGa)

C/C(=C(/OCCOc1ccc(Cl)cc1)c1ccc(Cl)cc1Cl)n1ccnc1
inactive: max response (NIH3T3 [1]) -25.5% | Potency (MCC-13) | Potency (MCC-26) | Potency (MKL-1)

NS(=O)(=O)c1cc2c(cc1Cl)CN(C1CCCCC1)C2=O
inactive: max response (NIH3T3 [1]) 4.87% | outcome (HEK293T) | Potency (MCC-13) | Potency (MCC-26) | Potency (MKL-1) | Potency (MKL-2) | Potency (UISO) | Potency (WaGa)

O=C(O)Cc1ccc(OCCNC[C@H](O)c2ccccc2)cc1
inactive: max response (NIH3T3 [1]) 0.971% | Potency (MCC-13)

O=c1[nH]c(=O)n([C@H]2O[C@H](CO)[C@@H](O)[C@@H]2O)cc1/C=C\Br
inactive: max response (NIH3T3 [1]) -0.191% | outcome (HEK293T) | Potency (MCC-13) | Potency (MCC-26) | Potency (MKL-1) | Potency (MKL-2) | Potency (UISO) | Potency (WaGa)

O=C(O)Cn1cnnn1
inactive: max response (NIH3T3 [1]) -2.11% | outcome (HEK293T) | Potency (MCC-13) | Potency (MCC-26) | Potency (MKL-1) | Potency (MKL-2) | Potency (UISO) | Potency (WaGa)

OCCOCCN1CCN(C(c2ccccc2)c2ccc(Cl)cc2)CC1 (stereo not given)
inactive: outcome (NIH3T3 [1]) | Potency (MCC-13) | Potency (MCC-26) | Potency (MKL-1) | Potency (MKL-2) | outcome (NIH3T3 [2]) | Potency (UISO)

OCCCc1ccccc1
inactive: outcome (NIH3T3 [1]) | Potency (MCC-13) | Potency (MCC-26) | Potency (MKL-1) | Potency (MKL-2) | outcome (NIH3T3 [2]) | Potency (UISO) | Potency (WaGa)

CC(=O)CC/C=C(\C)CC/C=C(\C)CC/C=C(\C)CCC=C(C)C
inactive: max response (NIH3T3 [1]) -3.99% | outcome (HEK293T) | Potency (MCC-13) | Potency (MCC-26) | Potency (MKL-1) | Potency (MKL-2) | Potency (UISO) | Potency (WaGa)

O=C(CCCCC(=O)Nc1c(I)cc(I)c(C(=O)O)c1I)Nc1c(I)cc(I)c(C(=O)O)c1I
inactive: max response (NIH3T3 [1]) 4.23% | outcome (HEK293T) | Potency (MCC-13) | Potency (MCC-26) | Potency (MKL-1) | Potency (MKL-2) | Potency (UISO) | Potency (WaGa)

COc1cc(C(=O)OC(COCCC(C)C)CN2CCOCC2)cc(OC)c1OC (stereo not given)
inactive: max response (NIH3T3 [1]) 3.87% | outcome (HEK293T) | Potency (MCC-13) | Potency (MCC-26) | Potency (MKL-1) | Potency (MKL-2) | Potency (UISO) | Potency (WaGa)

C[C@H]1C[C@H]2[C@@H]3CCC4=CC(=O)C=C[C@]4(C)[C@H]3C(=O)C[C@]2(C)[C@@]1(O)C(=O)CO
inactive: outcome (NIH3T3 [1]) | Potency (MCC-13) | Potency (MCC-26) | Potency (MKL-1) | Potency (MKL-2) | outcome (NIH3T3 [2]) | Potency (UISO) | Potency (WaGa)

CCOC(=O)C(=O)CCCCCCl
inactive: outcome (NIH3T3 [1]) | Potency (MCC-13) | Potency (MCC-26) | Potency (MKL-1) | Potency (MKL-2) | outcome (NIH3T3 [2]) | Potency (UISO) | Potency (WaGa)

CNC(=O)c1cnn(-c2nc(N)c3ncn([C@@H]4O[C@H](CO)[C@@H](O)[C@H]4O)c3n2)c1
inactive: max response (NIH3T3 [1]) -3.79% | outcome (HEK293T) | Potency (MCC-13) | Potency (MCC-26) | Potency (MKL-1) | Potency (MKL-2) | Potency (UISO) | Potency (WaGa)

CC(=O)OC[C@H]1O[C@@H](OC(C)=O)[C@H](OC(C)=O)[C@@H]1OC(C)=O
inactive: outcome (NIH3T3 [1]) | Potency (MCC-13) | Potency (MCC-26) | Potency (MKL-1) | Potency (MKL-2) | outcome (NIH3T3 [2]) | Potency (UISO) | Potency (WaGa)

C1N2CN3CN1CN(C2)C3
inactive: max response (NIH3T3 [1]) -2.39% | outcome (HEK293T) | Potency (MCC-13) | Potency (MCC-26) | Potency (MKL-1) | Potency (MKL-2) | Potency (UISO) | Potency (WaGa)

Cc1ccc(C(=O)C(=O)O)cc1C
inactive: max response (NIH3T3 [1]) 2.73% | outcome (HEK293T) | Potency (MCC-13) | Potency (MCC-26) | Potency (MKL-1) | Potency (MKL-2) | Potency (UISO) | Potency (WaGa)

C1=CC2C3C=CC(C3)C2C1 (stereo not given)
inactive: max response (NIH3T3 [1]) 0.366% | outcome (HEK293T) inactive [at 92 µM] | Potency (MCC-13) | Potency (MCC-26) | Potency (MKL-1) | Potency (MKL-2) | Potency (UISO) | Potency (WaGa)

CCCCOCCOC(=O)c1cccnc1
inactive: max response (NIH3T3 [1]) -2.28% | outcome (HEK293T) | Potency (MCC-13) | Potency (MCC-26) | Potency (MKL-1) | Potency (MKL-2) | Potency (UISO) | Potency (WaGa)

Cc1ncc([N+](=O)[O-])n1C
inactive: max response (NIH3T3 [1]) -19.7% | outcome (HEK293T) | Potency (MCC-13) | Potency (MCC-26) | Potency (MKL-1) | Potency (MKL-2) | Potency (UISO) | Potency (WaGa)

O=C(O)c1ccccc1S
inactive: max response (NIH3T3 [1]) 1.26% | Potency (MCC-13) | Potency (MCC-26) | Potency (MKL-1) | Potency (MKL-2) | Potency (UISO) | Potency (WaGa)

CCCCN(CCCC)C(C(N)=O)c1ccc(OC)cc1 (stereo not given)
inactive: outcome (NIH3T3 [1]) | Potency (MCC-13) | Potency (MCC-26) | Potency (MKL-1) | Potency (MKL-2) | outcome (NIH3T3 [2]) | Potency (UISO) | Potency (WaGa)

Cc1cc(=O)oc2cc(O[C@@H]3SC[C@@H](O)[C@H](O)[C@H]3O)ccc12
inactive: outcome (NIH3T3 [1]) | Potency (MCC-13) | Potency (MCC-26) | Potency (MKL-1) | Potency (MKL-2) | outcome (NIH3T3 [2]) | Potency (UISO) | Potency (WaGa)

C[N+](C)(CCOc1ccccc1)Cc1cccs1
inactive: max response (NIH3T3 [1]) -2.33% | Potency (MCC-13) | Potency (MCC-26) | Potency (MKL-1) | Potency (MKL-2) | Potency (UISO)

CCOC(=O)OCC/C(SC(=O)OCC)=C(\C)N(C=O)Cc1cnc(C)nc1N
inactive: outcome (NIH3T3 [1]) | Potency (MCC-13) | Potency (MCC-26) | Potency (MKL-1) | Potency (MKL-2) | outcome (NIH3T3 [2]) | Potency (UISO) | Potency (WaGa)

CC(C)C[C@@H]1[C@H](c2ccccc2)OC(=O)N1CCCN1CCCCCC1
inactive: max response (NIH3T3 [1]) -3.61% | Potency (MCC-13) | Potency (MCC-26) | Potency (MKL-1) | Potency (MKL-2) | Potency (UISO) | Potency (WaGa)

CCN(CC)CCN
inactive: max response (NIH3T3 [1]) -0.486% | Potency (MCC-13) | Potency (MCC-26) | Potency (MKL-1) | Potency (MKL-2) | Potency (UISO) | Potency (WaGa)

COc1ccccc1OCC1CNC(=O)O1 (stereo not given)
inactive: outcome (NIH3T3 [1]) | Potency (MCC-13) | Potency (MCC-26) | Potency (MKL-1) | Potency (MKL-2) | outcome (NIH3T3 [2]) | Potency (UISO) | Potency (WaGa)

CC(C)(C)c1ccc(C(=O)CCCCl)cc1
inactive: outcome (NIH3T3 [1]) | Potency (MCC-13) | Potency (MCC-26) | Potency (MKL-1) | Potency (MKL-2) | outcome (NIH3T3 [2]) | Potency (UISO) | Potency (WaGa)

O=P(O)(O)OCC(O)CO (stereo not given)
inactive: outcome (NIH3T3 [1]) | Potency (MCC-13) | Potency (MCC-26) | Potency (MKL-1) | Potency (MKL-2) | outcome (NIH3T3 [2]) | Potency (UISO) | Potency (WaGa)

CC(C)(C)NCC(O)COc1ccccc1OCC1CCCO1 (stereo not given)
inactive: outcome (NIH3T3 [1]) | Potency (MCC-13) | Potency (MCC-26) | Potency (MKL-1) | Potency (MKL-2) | outcome (NIH3T3 [2]) | Potency (UISO) | Potency (WaGa)

Clc1ccc2c(c1)Nc1ccccc1S2
inactive: outcome (NIH3T3 [1]) | Potency (MCC-13) | Potency (MCC-26) | Potency (MKL-1) | Potency (MKL-2) | outcome (NIH3T3 [2]) | Potency (WaGa)
